Source: PubChem (National Center for Advancing Translational Sciences (NCATS))
Cycloheximide cs: affects cycloheximide protein synthesis inhibition readout, counter-screen; cell reporter, cycloheximide protein synthesis inhibition counterscreen; max response, %; 12% of 300,000 active; AID 2314; in the data active = max response mostly above about 13%, no sharp cut-off; inactive = mostly below about 14%; also: read at 38.3 µM for the half of the compounds with a filed dose; 0% is about no effect
Pf growth 48h: inhibits P. falciparum growth in the first generation, 48 h; Potency, µM (titrated, usually from 28.7 µM), without a hit: at the top dose activity change, negative = inhibition, usual class: inhibitors; AID 504832; 5.9% of 310,000 active; P. falciparum luciferase growth in erythrocytes, 48 h; also: potency is read from the fitted curve at half-maximal effect; % is scaled to controls: 0 for no effect and ±100 for the full control effect
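Firefly luciferase activity from engineered P. falciparum reports growth; inhibitors lower the luminescent signal. Cultures contained 2% hematocrit erythrocytes at 0.1% final parasitemia.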
HCMV antiviral: inhibitors of human cytomegalovirus; HFF cells, HCMV-luciferase reporter, 72 h; stronger effect = lower value; activity change, negative = inhibition, % at 57.5 µM; 4.5% of 410,000 active; AID 1259415; in the data active = activity change below about -60%; inconclusive = no clear call, values can overlap the other calls; inactive = above about -39%; also: % is scaled to controls: 0 for no effect and ±100 for the full control effect
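Steps: HFFs plated, 16 h 37C; compounds added; HCMV-luciferase added to MOI 1 PFU/cell; 72 h 37C; OneGlo reagent, 5 min room temperature; luminescence read, normalized to controls.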
Pf growth 96h: P. falciparum growth inhibition at 96 hours | 6.9% of 320,000 active | Potency, µM (doses to about 28.7 µM), for the others: at the highest dose activity change, negative = inhibition, hits mostly inhibitors | P. falciparum luciferase reporter growth, 96 h; also: potency is read from the fitted curve at half-maximal effect; % is scaled to controls: 0 for no effect and ±100 for the full control effect
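Luminescence readout: decreased luciferase signal marks inhibited growth of reporter-expressing P. falciparum in infected red cells (2% hematocrit, 0.05% parasitemia final), exposed to compound two generations (96 h, 37 C, 5% CO2).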
Shiga toxin inh: Shiga toxin inhibition | Vero cells, Shiga toxin protein synthesis inhibition reporter | inhibition, % at 38.7 µM | 9.2% of 290,000 active; in the data active = inhibition mostly above about 28%, no sharp cut-off; inactive = mostly below about 43%; also: 0% is about no effect
Starred values were filed as active, the others as inactive; i = inactive; ? = inconclusive; . = no result given; + = active, no number; [ ] = another dose, or the depositor's remark. An excerpt weighted towards active compounds, which were near 20% of everything screened. Unless noted, calls follow the shape of the dose curve; as a rule, active = well fitted inhibition curve with a large enough effect; inconclusive = small, poorly fitted or top-dose-only effect, or another doubt; inactive = no such curve, though single readings can be large or run the other way.

SMILES	Cycloheximide cs	Pf growth 48h	HCMV antiviral	Pf growth 96h	Shiga toxin inh
Cc1ccc(S(=O)(=O)c2cc3c(=O)n4ccccc4nc3n(Cc3ccco3)c2=N)cc1C	-1	?	-32	12µM*	-9
COc1cc(CC(NC(C)=O)C(=O)NC2CCN(S(=O)(=O)c3ccc(NC(C)=O)cc3)CC2)cc(OC)c1 (centres undefined)	-2	-12%	-72*	21%	-2
Cn1nc(C(C)(C)C)cc1NC(=O)C1(C)CCN1C(=O)CC(c1ccccc1)c1ccccc1 (centres undefined)	.	.	8	.	.
Cc1cccc(-n2c(SCC(=O)N3CCC(C(=O)O)CC3)nc3ccccc3c2=O)c1C	5	?	-21	3%	1
CCc1ccccc1NC(=O)CNC(=O)c1ccc(S(=O)(=O)NCc2ccco2)cc1	.	.	-102*	.	.
O=C(Cc1ccc(Br)cc1)N1CCN(c2ccccc2O)CC1	36*	7%	65	.	95*
c1ccc2oc(SCc3nc4ccccc4s3)nc2c1	43*	180%	85	189%	+
COC(=O)C1(C(=O)OC)C[C@H](/C=C/c2ccccc2)N(Cc2ccccc2OC)[C@@H]1c1cccc(Br)c1	.	.	-35	.	.
Cc1ccc(NS(=O)(=O)c2ccccc2)c(C)c1	-5	.	.	.	-6
Cc1ccc(NC(=O)C2CCN(S(=O)(=O)c3ccc4[nH]c(=O)ccc4c3)CC2)cc1C	.	.	70	.	.
CCc1cc2c(=O)[nH]c(N3CCCC3)nc2s1	28*	92%	10	88%	+
Cc1c(Cl)cccc1-n1c(SCC(=O)NCc2ccccc2)nc2n[nH]c(C)c2c1=N	.	.	-61*	.	.
CCOC(=O)c1oc2ccccc2c1NC(=O)c1ccc(S(=O)(=O)N2CCCC2)cc1	-2	8%	-2	?	-12
Nc1ncc(S(=O)(=O)NCc2ccccc2)cn1	.	.	-18	.	.
CCCCNC(=O)C1CCN(Cc2ccc(OCc3ccccc3)cc2)CC1	26*	6%	-16	?	63*
Cc1nnc2c3ccccc3nc(Nc3cccc(O)c3)n12	.	.	0	.	.
O=C(NC(=S)Nc1ccc(Cl)cn1)C12CC3CC(CC(C3)C1)C2	15*	58%	12	?	46
COc1n[nH]c(C(=O)Nc2cc(Cl)ccc2Cl)c1[N+](=O)[O-]	9	?	-24	4.7µM*	3
Cc1ccc(-c2cc(C(F)(F)F)n3nc(C(=O)Nc4sc5c(c4C#N)CCC(C)C5)cc3n2)cc1 (centres undefined)	.	.	-18	.	.
Cc1cc2nc(CN(C)C(=O)C3CCC(=O)N(C4CCCC4)C3)[nH]c2cc1C (centres undefined)	.	.	48	.	.
Cc1noc(-c2ccccc2)c1-c1ccccc1[N+](=O)[O-]	.	.	-100*	.	.
O=C(O)CSc1cnc2ccccc2n1	13	.	-20	-5%	-2
N#Cc1nc(COc2cccc(Cl)c2)oc1NCc1ccncc1	18*	?	-2	?	54
COc1ccc(C(=O)Nc2cc(Cl)ccc2N2CCOCC2)cc1S(=O)(=O)N1CCOCC1	.	10µM*	-9	?	.
CCc1ccc(C(=O)N2CCN(c3ccc(NC(=O)c4cccnc4)cc3)CC2)cc1	-2	1%	?	28%	-8
SMILES	Cycloheximide cs	Pf growth 48h	HCMV antiviral	Pf growth 96h	Shiga toxin inh
CN(CC1CCCN(CCc2cccc(C(F)(F)F)c2)C1)C(=O)c1cc2ccccc2o1 (centres undefined)	0	10µM*	?	31%	-3
Cc1ccc(C2C(C(=O)c3cccs3)=C(O)C(=O)N2c2ccc(S(N)(=O)=O)cc2)cc1 (centres undefined)	25*	22%	14	24%	40
N/C(CSc1ccccn1)=N\OCc1c(Cl)cccc1Cl	18	56%	0	14%	45*
O=C(NCCN1CCCCC1)/C(=C/c1ccco1)NC(=O)c1ccccc1	-5	2%	-7	6.6µM*	14
Cc1ccc(C(=O)NCCSc2c[nH]c3ccccc23)cc1C	.	.	5	.	.
CC(C)c1ccc(NC(=O)C2CCN(S(=O)(=O)c3ccc4c(c3)NC(=O)CO4)CC2)cc1	4	?	-68*	7%	-10
CC(C)(C)C(=O)Cn1c(=O)n(-c2ccc(Cl)c(Cl)c2)c(=O)c2c3c(sc21)CCCC3	.	.	14	.	.
COc1ccc(Nc2nnc(-c3ccc(C)cc3)c3ccccc23)cc1C(=O)N1CCCCC1	-3	6.6µM*	-73*	1.2µM*	-7
CCOC(=O)c1c(Nc2nc(C)c(C(=O)NC)s2)sc(C)c1C	11	?	21	?	-1
CCCCCc1ccc(-c2ccc(OC)cc2)nc1	0	-16%	-11	10µM*	13
COc1ccc(C[C@H]2NC[C@H](O)[C@H]2OC(C)=O)cc1	.	.	-98*	.	.
COc1ccc(CNC(=O)C(c2ccco2)N(C(=O)c2snc(C(N)=O)c2N)c2ccccc2OC)cc1 (centres undefined)	-6	?	0	3%	-11
O=C(c1ccccc1F)N1CCN(S(=O)(=O)c2ccc3ccccc3c2)CC1	-4	15%	-39	-7%	-10
Cc1cccc(C(=O)NNC(=O)CCCCC(=O)NNC(=O)c2cccc(C)c2)c1	-4	4%[0.00184 µM]	-4	-3%	7
Cc1ccc2c(c1)c(=O)c1ccccc1n2CCCC(=O)Nc1ccc(Cl)cc1C	.	.	22	.	.
CN1/C(=C\C=N\O)C(C)(C)c2ccccc21	-2	16%	2	-9%	50
Cc1c(S(=O)(=O)Nc2ccc3c(c2)OCCO3)cnn1C	-2	14%	-29	?	16
CC1(C)NC(=O)N(CCCOc2ccc(Br)cc2Cl)C1=O	40*	105%	20	.	134*
CCCCN(C)C(=O)C1CCC(CNS(=O)(=O)c2ccc(Cl)cc2)CC1 (centres undefined)	.	.	0	.	.
COc1ccc(-c2c(C(F)(F)F)oc3cc(OCC(=O)Nc4ccccc4C(F)(F)F)ccc3c2=O)cc1OC	-3	?	-19	?	-15
CCOc1cc(/C=C2\CCC/C(=C\c3cc(Cl)c(O)c(OCC)c3)C2=O)cc(Cl)c1O	23*	?	-98*	3.3µM*	60
CCCOC(=O)c1ccc(S(N)(=O)=O)o1	1	9%	-24	7.4µM*	-10
O=C(/C=C/c1ccc2c(c1)OCO2)Nc1nc(-c2ccc(F)cc2)cs1	2	12%	.	?	-2
CC(=O)Nc1ccc(NC(=O)c2ccc(COc3ccccc3Br)o2)cc1	2	1%	-7	3%	-3
Cc1ccc(/C=N/Nc2nc3ccccc3[nH]2)s1	45*	?	32	?	+
SMILES	Cycloheximide cs	Pf growth 48h	HCMV antiviral	Pf growth 96h	Shiga toxin inh
CC(C)c1ccc(/C=N\NC(=O)c2ccc(Cn3cccn3)o2)cc1	54*	1%	6	-24%	71*
O=C(CCl)N(c1ccccc1)C1CCS(=O)(=O)C1 (centres undefined)	-2	12µM*	-103*	?	-16
O=C(Nc1cc(Cl)ccc1-n1cncn1)c1cccs1	.	26%	24	33%	.
O=C(NCCN1CCC(n2c(=O)[nH]c3ccccc32)CC1)c1ccncc1	.	.	6	.	.
Cc1cc(C(=O)Nc2sc3c(c2C#N)CCC3)no1	26*	72%	58	1%	38*
Cc1ccc(C(=O)N/N=C/c2nc3ccccc3n2C)cc1	13	?	-66*	?	14
COC(=O)c1cc(-c2ccc(C)cc2)n[nH]1	48*	60%	0	-3%	82*
COc1cc(OC)cc(-c2nnc(SCc3c(F)cccc3Cl)o2)c1	44*	?	?	?	81*
O=C(O)c1ccc(Nc2ncnc3ccccc23)cc1	16*	31%	29	9%	20
